High-throughput results as filed in PubChem.
CCHF vOTU inh-1: CCHFV vOTU protease inhibition; Pep-AMC fluorescence; inhibition, % at 11.5 µM; actives 0.55% (n = 370,000); AID 651958; note: 0% = vehicle wells with enzyme and 100% = no enzyme wells
Sa ugtP lethal: growth inhibition of S. aureus ugtP deletion strain; actives 0.54% (n = 330,000); AID 1259309; S. aureus RN4220 ugtP deletion, OD600 growth, 16 h; growth inhibition, % (test concentration not listed); in the data active = growth inhibition above about 68%;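 note: plate controls were untreated wells for no effect and antibiotic for full effect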
RN4220 kill: kills Staphylococcus aureus RN4220. inhibition, % (test concentration not listed). S. aureus RN4220 growth, OD600, 16 h. actives 0.33% (n = 330,000); in the data active = inhibition above about 85%;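 note: plate controls were untreated cells for no effect and reference antibiotic for full effect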
SSB-PriA inh: K. pneumoniae PriA-SSBct interaction inhibition. AlphaScreen SSBct-PriA binding, biotinylated peptide. inhibition, % at 33 µM. actives 0.6% (n = 430,000); in the data active = inhibition mostly above about 37%, no sharp cut-off; inactive = mostly below about 20%;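 note: plate controls were negative control peptide for no effect and reference peptide for full effect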
Mtb hypoxia rep: Mtb hypoxia fluorescent reporter inhibition; AID 1159583; fluorescence inhibition, % (concentration not given with the values); M. tuberculosis hypoxia-regulated fluorescent reporter, fluorescence; actives 0.1% (n = 300,000); in the data active = fluorescence inhibition mostly above about 23%, no sharp cut-off; inactive = mostly below about 17%
CCHF vOTU inh-2: confirmation of CCHF virus vOTU protease inhibitors; AID 686976; actives 17% (n = 1,900); shares compounds with CCHF vOTU inh-1; inhibition, % at 11.5 µM; Recombinant CCHFV vOTU, Pep-AMC fluorescence
Numbers without * were called inactive; / = no result given. In the library only some 1.4% were active in any assay of this set; here they are far more common. Cut-off read from the data, not from the text of the source, unless noted: active = inhibition above about 30%; inactive = the rest.

SMILES | CCHF vOTU inh-1 | Sa ugtP lethal | RN4220 kill | SSB-PriA inh | Mtb hypoxia rep | CCHF vOTU inh-2
COc1ccc(-c2cn3nc(SCC(=O)Nc4cccc(C(F)(F)F)c4)ccc3n2)cc1 | / | / | / | -29 | / | /
CC(C)(C)OC(=O)[C@H](Cc1ccccc1)NC(=O)c1[nH]cnc1C(=O)Nc1ccc(Cl)cc1 | 31* | / | / | -5 | / | 8
O=C(Nc1nc(-c2ccccc2)cs1)c1ccc(N2CCOCC2)c([N+](=O)[O-])c1 | / | -11 | 16 | 20 | 6 | /
COC(=O)c1c(NC(=O)c2ccc3ncsc3c2)sc2c1CC(C)(C)NC2(C)C | / | / | / | -6 | / | /
Cc1cc(=O)[nH]c(-n2nc(C)c(CCC(=O)N3CCCC3)c2C)n1 | / | / | / | -1 | / | /
CC1=NN(c2ccc(C(=O)O)cc2)C(=O)/C1=C\c1ccc(OC(=O)c2cccs2)cc1 | 55* | 13 | 12 | -9 | 0 | 7
O=C(NN=Cc1ccc2c(c1)OCO2)c1sc2cccc(Cl)c2c1Cl | / | -20 | -2 | 0 | / | /
COc1ccc2ccccc2c1C1CC(=O)N2CN(C3CCCCC3)CSC2=C1C#N (centres undefined) | 47* | -13 | -3 | 15 | 4 | 35*
Cn1cccc1CN(Cc1cccs1)C(=O)C1CC=CCC1 (centres undefined) | / | / | / | 18 | / | /
CC(=O)NC1=C(N(C)C2CCS(=O)(=O)C2)C(=O)c2ccccc2C1=O (centres undefined) | 61* | / | / | 17 | / | 71*
c1ccc(NN=C2c3ccccc3-c3ccccc32)cc1 | -7 | 81 | -21 | -3 | 16 | /
Cc1c(NC(=O)C2CCCN2/C=C/C(=O)C(F)(F)F)c(=O)n(-c2ccccc2)n1C (centres undefined) | / | / | / | -8 | / | /
O=C1CCCN1c1ncc(S(=O)(=O)c2ccc([N+](=O)[O-])cc2)s1 | -11 | 75 | 72 | -2 | 1 | /
CCCCNC(=O)Cc1csc(NC(=O)OC)n1 | / | / | / | -15 | / | /
CCN(C(=S)NC(=O)c1ccco1)c1cccc2ccccc12 | 46* | 3 | 2 | 12 | 6 | -44
O=C(O)c1[nH]c2ccccc2c1C(c1cc(Br)ccc1O)c1c(C(=O)O)[nH]c2ccccc12 | 35* | 4 | 44 | 5 | 14 | 12
c1ccc(CSc2ncnc3c2cnn3Cc2ccccc2)cc1 | 6 | 97* | -4 | -22 | 8 | /
O=S(=O)(Nc1ccc(O)c2ncccc12)c1ccccc1F | 62* | / | / | / | / | 19
COc1ccc(NC(=O)CN(C)CC(=O)NC(=O)NC2CCCCC2)cc1 | 38* | 4 | 2 | -15 | -5 | -18
O=C1C(NS(=O)(=O)c2ccc(Br)cc2)=C(N2CCCCC2)C(=O)c2ccccc21 | 33* | -17 | 14 | 2 | -9 | 6
NC(=S)NN=Cc1nccc2c(N)cccc12 | 64* | / | / | / | / | 28
Cc1ccc(/C=C/C(=O)Nc2nccs2)o1 | 51* | 5 | 13 | 1 | 11 | 2
Cc1nc2ccc(NC(=O)c3ccccn3)cc2c(=O)n1-c1ccc(Cl)cc1 | / | / | / | -1 | / | /
CC(NC(=O)CS(=O)(=O)c1ccccc1)c1ccccc1 (centres undefined) | 36* | -3 | 3 | -4 | 7 | -25
Cc1ccc(S(=O)(=O)N2CCOCC2)cc1C(=O)Nc1nc(-c2ccccn2)cs1 | 5 | 11 | 6 | 31 | 3 | /
SMILES | CCHF vOTU inh-1 | Sa ugtP lethal | RN4220 kill | SSB-PriA inh | Mtb hypoxia rep | CCHF vOTU inh-2
Oc1ccc(Cl)cc1/C=C/c1ccc2cccc(O)c2n1 | -6 | 27 | 15 | -3 | -2 | /
CCCc1cc(=O)[nH]c(SCC(=O)Nc2cc(S(=O)(=O)N(CC)c3ccccc3)ccc2Cl)n1 | 35* | -11 | 12 | -2 | -4 | 11
N#C/C(=N\Nc1cccc(Cl)c1)C(=O)c1ccccc1 | 35* | / | / | / | / | -3
CCOc1ccc(Br)cc1S(=O)(=O)Nc1cccc(S(=O)(=O)Nc2ccccc2C(=O)O)c1 | 30* | 45 | 0 | -1 | 9 | -4
C[C@@H]1CCCCO[C@H](CN(C)C(=O)Nc2ccc(C(F)(F)F)cc2)[C@@H](C)CN([C@H](C)CO)C(=O)c2cc(NC(=O)c3ccncc3)ccc2O1 | 32* | / | / | / | / | -1
COc1ccc(S(=O)(=O)N(C)C[C@@H]2Oc3cc(C#CC4CCCCC4)ccc3S(=O)(=O)N([C@@H](C)CO)C[C@@H]2C)cc1 | 32* | / | / | / | / | -8
Cc1ccc([C@H]2C(C(=O)O)=CC[C@@H](c3ccc(C)cc3)N2S(=O)(=O)c2ccccc2C)cc1 | 35* | -16 | 21 | 8 | 0 | -6
Cc1ccc(NC(=S)NC(CO)C(O)c2ccc([N+](=O)[O-])cc2)cc1 (centres undefined) | 2 | 2 | 2 | 2 | 4 | /
CSc1ncccc1C(=O)N1CCC[C@H](Cc2nc(-c3ccccc3F)no2)C1 | / | / | / | -5 | / | /
CC[C@H](CO)Oc1cc(NCc2cccc(N)c2)c2ncn(C(C)C)c2c1 | 75* | / | / | / | / | 57*
COc1ccc(-c2sc3ccccc3c2-c2ccc(O)cc2)cc1 | 2 | / | / | 2 | / | /
COC(=O)C1=C(C)N(Cc2ccccc2)C(=NCc2cccc(C(F)(F)F)c2)N[C@H]1c1cccc(F)c1 | 31* | / | / | -17 | / | 10
CN(C)CCN=Cc1c(O)n(CCC2=CCCCC2)c(=O)[nH]c1=O | -5 | -1 | 3 | 1 | 8 | /
O=C(NCCO)C1=Cc2cc(Cl)ccc2OC=C1 | / | / | / | -10 | / | /
COc1ccc(OC)c(S(=O)(=O)NCC(c2ccco2)S(=O)(=O)c2ccc(Cl)cc2)c1 (centres undefined) | / | / | / | 6 | / | /
Cn1c(-c2ccccn2)nn(CCNC(=O)c2ccc(=O)[nH]c2)c1=O | / | / | / | -4 | / | /
CC1OC2CC(=O)OC2C2=C1C(=O)c1c(O)cccc1C2=O (centres undefined) | 98* | / | / | / | / | 91*
CCSc1ccccc1C(=O)NCCCn1ccc2cccnc21 | / | / | / | -10 | / | /
CC1OC(Nc2cccc3ccccc23)C(O)C(O)C1O (centres undefined) | 65* | -8 | 0 | 17 | 4 | -34
CSc1ccc(CNC(=O)COc2cc(C)nc(N3CCC[C@H](C)C3)n2)cc1 | / | / | / | -14 | / | /
COCCNC(=S)NN=C(C)c1ccc(-n2ccnc2)cc1 | / | 1 | 3 | -5 | 3 | /
N#CC1=C(S)N(c2ccccc2)C(c2ccc(-c3ccc(Cl)c(Cl)c3)o2)NC1=O (centres undefined) | 47* | / | / | 2 | / | 30*
CCC(=Nc1ccc(N)cc1)C1=C(O)C(C(=O)OC)C(C)(C)CC1=O (centres undefined) | 105* | 6 | 4 | 12 | 1 | 5
CN1CCCc2cc(CCNC(=O)NCc3ccccc3)ccc21 | / | / | / | 29 | / | /
Nc1nc(-c2ccc([N+](=O)[O-])cc2)c(C(=O)Nc2ccc(-c3ccccc3)cc2)s1 | / | / | / | -14 | / | /
COc1cc(C(=O)NCCOc2ccc3c(c2)OCO3)c([N+](=O)[O-])cc1OC | / | / | / | 16 | / | /
